Here are results for 36 compounds from PubChem BioAssay.

Structures are written as SMILES.

The target of the assay is Follistatin-related protein 3 (Homo sapiens) (UniProt O95633). The assay is described as follows: compounds binding follistatin-related protein 3 – biochemical, small-molecule microarray, 635 nm fluorescence, primary screen (AID 1105).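 Note: score merges emission near 667 nm and signal to noise per printed spot across three slides.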 Conditions: FSTL3 binding, higher = more signal.
Sequence of Follistatin-related protein 3 (Homo sapiens) (O95633 whole entry, looked up): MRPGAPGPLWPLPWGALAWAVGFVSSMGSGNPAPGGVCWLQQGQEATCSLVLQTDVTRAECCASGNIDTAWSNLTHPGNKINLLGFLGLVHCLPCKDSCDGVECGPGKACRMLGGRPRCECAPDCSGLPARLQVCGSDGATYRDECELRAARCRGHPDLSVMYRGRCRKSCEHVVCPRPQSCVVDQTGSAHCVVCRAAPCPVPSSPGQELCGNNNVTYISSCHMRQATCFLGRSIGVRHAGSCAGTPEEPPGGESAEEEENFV
With `N#Cc1ccc(NN2C(C(O)c3ccc(Br)cc3)C=CC3C(=O)N(c4ccccc4)C(=O)C32)cc1` (stereo unspecified), the composite z-score turned out to be 0.743.
Compound `CC1CC/C=C\[C@H]2OC34C=CCN(c5ccc(Cl)cc5)C(=O)[C@H]3N(C(C)CO)C(=O)[C@]4(C)C2C(=O)O1` (stereo partly specified) registered a composite z-score of -1.43.
On to `CO[C@H]1O[C@H](CO)[C@@H](OC(=O)Nc2ccc(Br)cc2)[C@@H]2OC(=O)[C@@H](Cc3ccccc3)C/C=C/C[C@H](Cc3ccccc3)C(=O)O[C@@H]12`, for which the composite z-score is -0.0749.
Regarding `CCOC(=O)C[C@H]1[C@H](OC(=O)c2cc3ccccc3oc2=O)[C@@H](NC(=O)c2ccccc2)c2cc(OCCCO)ccc2N1C(=O)c1ccccc1`, the composite z-score was found to be 0.653.
Consider `O=C1OCCC=C[C@H]2OC34C=CCN(c5ccc6ccccc6c5)C(=O)[C@H]3N(CCCO)C(=O)[C@@H]4C12` (stereo partly specified), for which the composite z-score was -1.94.
With `O=C1C2C=CC(C(O)C3CC=CCC3)N(Nc3ccccc3)C2C(=O)N1c1ccccc1` (stereo unspecified) the figure was 1.03.
The figure for `Cc1ccc(S[C@]2(C(=O)NC(C)C)CC(=O)N(Cc3cc(C(F)(F)F)cc(C(F)(F)F)c3)[C@@H]2c2ccc(CO)cc2)cc1` is -1.57; for `CCOC(=O)C[C@H]1[C@H](OC(=O)c2ccccc2-c2ccccc2)[C@@H](NC(=O)c2ccc3ccccc3n2)c2cc(OCCCO)ccc2N1C(=O)Cc1ccc(OC)cc1` it is 0.176.
The compound `CC(C)c1ccc(NN2C(C(O)c3ccc(C#N)cc3)C=CC3C(=O)N(c4ccccc4)C(=O)C32)cc1` (stereo unspecified) yielded a composite z-score of 1.24.
`CCC#CCN(Cc1ccccc1Br)[C@H](/C=C/C1CC1)[C@@H](O)Cc1ccccc1` registered a composite z-score of -0.583.
Take `C=C[C@@H](OC)[C@H](OC(=O)Nc1ccc(OC)cc1)c1ccc(O)c(F)c1`: the composite z-score was -0.0891.
The figure for `C=CCC(OC(C)=O)[C@@H]1[C@@H](N(Cc2ccc(-c3cccc(C(F)(F)F)c3)o2)C(=O)c2ccc(-c3ccccc3)cc2)c2cc(OCCCO)ccc2N1C(=O)Cc1ccc2ccccc2c1` (stereo partly specified) is -0.116; for `CCOC(=O)C1=C[C@@H](c2ccccc2)N(S(=O)(=O)c2ccc(C)cc2)[C@H]1c1ccc(OC)cc1` it is 0.652; for `CS(=O)(=O)CCOC(=O)C1=CC(CCCO)=CC(c2ccc(CN3CCCC3)cc2)N(Cc2sc3ccccc3c2Cl)C=C1C(=O)OCCS(C)(=O)=O` (stereo unspecified) it is 1.
Compound `CCOC(=O)C[C@H]1[C@H](OC(=O)Cc2ccc3c(c2)OCO3)[C@@H](NC(=O)c2ccc3ccccc3n2)c2cc(OCCCO)ccc2N1C(=O)c1ccc2ccccc2n1` registered a composite z-score of 0.492.
`C=CCC(OC(C)=O)[C@@H]1[C@@H](N(Cc2ccc(-c3ccccc3)cc2)C(=O)c2ccc(-c3ccccc3)cc2)c2cc(OCCCO)ccc2N1C(=O)c1ccc2ccccc2c1` (stereo partly specified) had a composite z-score of 0.453.
Compound `Cc1ccc(NN2C(C(O)c3c(F)cccc3Cl)C=CC3C(=O)N(C4CCCCC4)C(=O)C32)cc1` (stereo unspecified) yielded a composite z-score of 0.716.
For the compound `CN(C)C(=O)[C@]1(Cc2ccccc2CN=[N+]=[N-])N=C(c2ccc(OCCCO)cc2)O[C@@H]1c1ccccc1`, the composite z-score was -0.202.
`Cc1ccc(S[C@]2(C(=O)O)CC(=O)N(C3CCCCC3)[C@@H]2c2ccc(CO)cc2I)cc1` displayed a composite z-score of 1.04.
Consider `CCOC(=O)C[C@H]1[C@H](OC(=O)c2cc3ccccc3oc2=O)[C@@H](NC(=O)CC(C)C)c2cc(OCCCO)ccc2N1C(=O)c1ccc2ccccc2n1`, for which the composite z-score amounted to 1.14.
`CCOC(=O)C[C@H]1[C@H](OC(=O)c2ccc(-c3ccccc3)cc2)[C@@H](NC(=O)CC(C)C)c2cc(OCCCO)ccc2N1C(=O)c1ccc2ccccc2n1` returned a composite z-score of 0.47.
In turn, `CCOC(=O)C[C@H]1[C@H](OC(=O)c2ccc(C(=O)c3ccccc3)cc2)[C@@H](NC(=O)c2ccc3ccccc3n2)c2cc(OCCCO)ccc2N1C(=O)Cc1ccc(OC)cc1` came in with a composite z-score of 0.346.
The figure for `COc1ccc([Si](C)(C)[C@@H]2[C@@H](CC(=O)N(CCO)Cc3ccccc3)O[C@]3(C(=O)N(Cc4cccc(N5CCCCC5=O)c4)c4ccccc43)[C@H]2C)cc1` is 0.84; for `COC(=O)[C@]1(CCS(=O)(=O)c2ccccc2)N=C(c2ccc(OCCCO)cc2)O[C@@H]1c1ccccc1N=[N+]=[N-]` it is 1.2.
Take `COC(=O)[C@@]1(Cc2ccccc2)[C@H]2c3cc(C(=O)N4CCCC4)n(CCc4ccccn4)c3C[C@H]2CN1C(=O)c1ccccc1`: the composite z-score amounted to 0.921.
Turning to `CCCN1C(=O)[C@@]2(Cc3ccccc31)N=C(c1ccc(OCCCO)cc1)O[C@H]2c1ccccc1`, the composite z-score turned out to be 0.191.
`COC(=O)[C@@]1(Cc2ccc(F)cc2)[C@H]2c3cc(C(=O)N(C)C)n(Cc4ccc(OC(F)(F)F)cc4)c3C[C@H]2CN1C(=O)c1ccccc1` displayed a composite z-score of 0.298.
Regarding `CC(=O)N1CC2(CC2)CC1c1ccccc1` (stereo unspecified), the composite z-score is -0.154.
Compound `CC(C)[Si](C#CCCCC#N)(O[C@H](c1ccccc1)c1cn(Cc2ccccc2)nn1)C(C)C` yielded a composite z-score of 1.21.
`COCCOC(=O)N1C(=O)[C@@]2(c3cc(C#CC4(O)CCCCCC4)ccc31)[C@H](c1ccc(O)cc1)N1[C@H](c3ccccc3)[C@H](c3ccccc3)OC(=O)[C@H]1[C@@H]2C(=O)N1CCN(c2ncccn2)CC1` yielded a composite z-score of 0.476.
As to `CC1=C2[C@@H](CCc3ccccc3)OB(O)C[C@@H]2[C@@H]2C(=O)N(Cc3ccccc3)C(=O)[C@@H]2C1`, the composite z-score amounted to 0.746.
With `CCOC(=O)C[C@H]1[C@H](OC(=O)Cc2ccc3c(c2)OCO3)[C@@H](NC(=O)C2CCCCC2)c2cc(OCCCO)ccc2N1C(=O)c1ccccc1` the figure was 0.145.
As for `COCCCNC(=O)[C@@]1(CCC(=O)OC(C)(C)C)N=C(c2ccc(OCCCO)cc2)O[C@H]1c1ccccc1N=[N+]=[N-]`, the composite z-score was determined as 0.209.
Compound `[N-]=[N+]=Nc1ccccc1C[C@]1(C(=O)NCC(O)CO)COC(c2ccc(OCCCO)cc2)=N1` (stereo partly specified) registered a composite z-score of -1.14.
On to `CCCC[C@@H](O)C1=C(COC)C[C@H]2C(=O)N(C)C(=O)[C@H]2[C@H]1CO`, for which the composite z-score was found to be 0.344.
Turning to `CCCCCCc1nc(Cc2cc(OC)c(OC)c(OC)c2)cc2c1[Si](C(C)C)(C(C)C)OC2`, the composite z-score stood at 0.494.
